In PubChem BioAssay:
The source made the active and inactive calls.

Tests used:
Albumin (Bos taurus) = Albumin (Bos taurus) (UniProt P02769); assay: compounds binding labelled BSA control protein – biochemical, small-molecule microarray, Alexa647 label, 635/667 nm fluorescence, artefact control for SMM control protein annotation, profiling panel (AID 1118); conditions: BSA-A647 binding, fluorescence 635 nm, higher = more signal;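 also: score merges 667 nm emission intensity and signal-to-noise per printed compound spot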
[1] = probe aXIP binding to arrayed compounds – biochemical, NeuroSMM set, 635/667 nm fluorescence, primary screen (AID 1119); conditions: small-molecule microarray, higher = more signal, called active from +8 up or from −8 down;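 also: probe is the protein aXip251-270 applied at 1 µg/mL to compound-printed slides; binding of probe to printed compounds measured as 667 nm fluorescence plus signal to noise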
[2] = probe aNOTCH3 binding on compound microarray – biochemical, small-molecule microarray, 635/667 nm fluorescence, primary screen (AID 1120); conditions: higher = more signal;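 also: probe is a biotin-tagged antibody raised against NOTCH3 rather than NOTCH3 protein; score merges spot fluorescence near 667 nm with spot signal to noise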
[3] = probe aNOTCH2 binding on compound microarray – biochemical, small-molecule microarray, 635/667 nm fluorescence, primary screen (AID 1121); conditions: higher = more signal;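 also: score merges feature fluorescence read at 667 nm with its signal to noise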
[4] = target: Carbonic anhydrase 2 (Homo sapiens) (UniProt P00918); assay: compounds binding carbonic anhydrase 2 – biochemical, small-molecule microarray, Alexa647-labelled CAII, profiling panel (AID 1122); conditions: CAII-A647 binding fluorescence, higher = more signal
[5] = COS7 lysate on small-molecule microarray, probe aHis, 635 nm (AID 1123); conditions: COS7 cell lysate, fluorescence, higher = more signal;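 also: z-score combines 667nm fluorescence intensity with signal-to-noise per printed compound spot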
[6] = probe aLAP1 signal on lysate-treated microarray – cell lysate, small-molecule microarray, COS7 lysate, primary screen (AID 1124); conditions: probe aLAP1, fluorescence, higher = more signal;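 also: lysate comes from COS7 cells expressing LAP1 and is applied at 0.3 µg/mL; score merges spot fluorescence near 667 nm with signal-to-noise over triplicate slides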
Sam68 (KHDRBS1) = assay: compounds binding KHDRBS1 protein – biochemical, small-molecule microarray, 635 nm fluorescence, primary screen (AID 1125); conditions: higher = more signal;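 also: score merges 667 nm channel intensity with signal to noise over triplicate slides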
[7] = tested on: Chordin-like protein 2 (CHRDL2); assay: compounds binding chordin-like 2 – biochemical, small-molecule microarray, 635 nm fluorescence, primary screen (AID 1126); conditions: fluorescence 635 nm, higher = more signal;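 also: printed compound slides probed with Chrdl2 protein at 4 µg/mL for 1 h at 4 C; score merges 667 nm emission intensity with signal to noise over three replicate slides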
[8] = target: Concanavalin-A (Canavalia ensiformis) (UniProt P02866); assay: compounds binding concanavalin A lectin – biochemical, small-molecule microarray, Alexa647 label, 635 nm, artefact control for SMM control protein annotation, primary screen (AID 1127); conditions: ConA-A647 binding fluorescence, higher = more signal;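 also: z combines 667 nm emission intensity with signal-to-noise across three replicate slides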
[9] = compounds binding Alexa647 anti-His antibody – biochemical, small-molecule microarray, 635 nm fluorescence, artefact control for SMM control protein annotation, primary screen (AID 1128); conditions: higher = more signal;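 also: score merges feature fluorescence with signal-to-noise for each printed compound spot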
[10] = tested on: Human papillomavirus type 1a E7 protein (residues 1-88); assay: HPV1a E7 small-molecule binders, primary screen, biochemical, small-molecule microarray, residues 1-88, 635 nm (AID 1129); conditions: small-molecule microarray binding, fluorescence 635 nm; higher = more signal
[11] = target: Focal adhesion kinase 1 (Homo sapiens) (UniProt Q05397); assay: PTK2 protein binding on printed compound slides – biochemical, small-molecule microarray, 635/667 nm fluorescence, BSA, DTT, primary screen (AID 1130); conditions: 635 nm fluorescence, higher = more signal;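 also: composite of spot emission at 667 nm and signal to noise over triplicate slides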
[12] = tested on: Fibrinogen (Alexa647-labelled); assay: Alexa647-fibrinogen binding to printed small molecules – biochemical, small-molecule microarray, 635/667 nm fluorescence, artefact control for SMM control-protein annotation, profiling panel (AID 1131); conditions: fibrinogen-A647 binding fluorescence, higher = more signal;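 also: z-score merges 667 nm fluorescence with per-spot signal-to-noise over triplicate slides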
[13] = target: Follistatin (Homo sapiens) (UniProt P19883); assay: FST protein binding to printed compounds – biochemical, small-molecule microarray, 635/667 nm fluorescence, primary screen (AID 1132); conditions: 635 nm fluorescence, higher = more signal
[14] = target: Fibroblast growth factor 2 (Homo sapiens) (UniProt P09038); assay: basic fibroblast growth factor binding to printed compounds – biochemical, small-molecule microarray, 635/667 nm fluorescence, primary screen (AID 1133); conditions: FGF2, fluorescence 635/667, higher = more signal
[15] = JC-1 mitochondrial potential readout, lung cancer cells – cell-based, A549, JC-1 fluorescence, basal, 24 h, 100 nL, profiling panel (AID 1138); conditions: higher = more signal;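 also: A549 lung adenocarcinoma cells under basal conditions with no added stimulus; test concentration not given here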
Lefty1 = Lefty1 protein binding to printed compounds – biochemical, small-molecule microarray, 635/667 nm fluorescence, primary screen (AID 1139); conditions: fluorescence 635/667, higher = more signal
[16] = tested on: wheat germ agglutinin (Triticum aestivum), Alexa647-labelled; assay: Alexa647-WGA lectin binding to printed small molecules – biochemical, small-molecule microarray, 635/667 nm fluorescence, artefact control for SMM control-protein annotation, profiling panel (AID 1140); conditions: WGA-A647 binding, 635 nm fluorescence, higher = more signal;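 also: score merges 667 nm feature emission with signal to noise over triplicate slides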
[17] = target: Luciferin 4-monooxygenase (Photinus pyralis) (UniProt P08659); assay: inhibition of purified Photinus pyralis luciferase – biochemical, luminescence, purified enzyme, 2006 set, primary screen (AID 1141); conditions: purified firefly luciferase, SteadyGlo luminescence, 30 min; higher = more signal, called active from +8 up or from −8 down;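 also: cell-free assay with purified firefly luciferase at 100 ng per well in PBS; test concentration not given here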
Sequence of Luciferin 4-monooxygenase (Photinus pyralis) (P08659 whole entry, looked up): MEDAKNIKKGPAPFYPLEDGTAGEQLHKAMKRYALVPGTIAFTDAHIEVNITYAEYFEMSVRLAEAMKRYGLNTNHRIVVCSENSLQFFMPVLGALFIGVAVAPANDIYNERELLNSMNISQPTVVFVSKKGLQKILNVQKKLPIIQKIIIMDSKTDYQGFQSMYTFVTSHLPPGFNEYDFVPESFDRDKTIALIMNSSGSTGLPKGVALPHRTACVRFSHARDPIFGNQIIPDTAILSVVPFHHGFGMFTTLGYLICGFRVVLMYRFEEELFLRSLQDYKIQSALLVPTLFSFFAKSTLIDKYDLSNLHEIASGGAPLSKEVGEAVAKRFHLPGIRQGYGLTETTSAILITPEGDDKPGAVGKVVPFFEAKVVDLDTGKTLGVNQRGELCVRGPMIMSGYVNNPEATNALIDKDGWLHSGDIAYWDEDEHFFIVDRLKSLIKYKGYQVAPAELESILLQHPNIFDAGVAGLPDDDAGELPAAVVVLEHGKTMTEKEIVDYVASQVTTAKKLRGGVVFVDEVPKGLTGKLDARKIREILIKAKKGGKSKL

Sequence of Fibroblast growth factor 2 (Homo sapiens) (P09038 whole entry, looked up): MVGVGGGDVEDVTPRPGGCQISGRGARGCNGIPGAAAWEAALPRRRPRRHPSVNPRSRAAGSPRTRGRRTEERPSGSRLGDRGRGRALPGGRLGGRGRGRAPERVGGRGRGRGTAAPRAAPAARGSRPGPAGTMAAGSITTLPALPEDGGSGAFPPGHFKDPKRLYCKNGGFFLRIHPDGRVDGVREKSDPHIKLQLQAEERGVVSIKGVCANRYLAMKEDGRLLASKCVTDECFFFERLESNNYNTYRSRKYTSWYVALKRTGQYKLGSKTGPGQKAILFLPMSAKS
Sequence of Focal adhesion kinase 1 (Homo sapiens) (Q05397 whole entry, looked up): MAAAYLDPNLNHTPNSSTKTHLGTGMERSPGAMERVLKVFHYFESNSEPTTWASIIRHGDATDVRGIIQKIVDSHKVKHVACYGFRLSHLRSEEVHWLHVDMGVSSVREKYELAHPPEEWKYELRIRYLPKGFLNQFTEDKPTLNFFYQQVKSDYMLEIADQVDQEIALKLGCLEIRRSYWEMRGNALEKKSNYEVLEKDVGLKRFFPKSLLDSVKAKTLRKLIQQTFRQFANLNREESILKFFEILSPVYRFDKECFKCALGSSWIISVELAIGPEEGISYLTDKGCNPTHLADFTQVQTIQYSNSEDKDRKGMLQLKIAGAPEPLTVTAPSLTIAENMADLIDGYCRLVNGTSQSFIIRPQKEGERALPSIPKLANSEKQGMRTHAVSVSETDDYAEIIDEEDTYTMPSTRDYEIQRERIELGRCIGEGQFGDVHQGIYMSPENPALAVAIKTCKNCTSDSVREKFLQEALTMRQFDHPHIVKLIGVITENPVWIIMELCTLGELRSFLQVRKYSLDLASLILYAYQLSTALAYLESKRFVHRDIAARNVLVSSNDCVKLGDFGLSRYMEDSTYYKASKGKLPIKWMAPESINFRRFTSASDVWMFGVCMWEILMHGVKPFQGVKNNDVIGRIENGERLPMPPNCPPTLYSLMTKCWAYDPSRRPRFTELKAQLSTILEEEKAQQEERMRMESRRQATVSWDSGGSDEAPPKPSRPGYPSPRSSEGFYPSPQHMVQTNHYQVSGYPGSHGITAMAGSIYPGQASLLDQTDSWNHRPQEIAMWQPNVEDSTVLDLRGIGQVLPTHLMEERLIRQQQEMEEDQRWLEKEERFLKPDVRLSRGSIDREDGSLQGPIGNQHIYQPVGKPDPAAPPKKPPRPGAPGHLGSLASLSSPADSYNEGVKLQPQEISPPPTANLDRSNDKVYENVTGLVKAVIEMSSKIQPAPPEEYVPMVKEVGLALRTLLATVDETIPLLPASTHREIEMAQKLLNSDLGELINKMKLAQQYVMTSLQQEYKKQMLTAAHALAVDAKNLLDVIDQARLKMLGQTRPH
Sequence of Concanavalin-A (Canavalia ensiformis) (P02866 whole entry, looked up): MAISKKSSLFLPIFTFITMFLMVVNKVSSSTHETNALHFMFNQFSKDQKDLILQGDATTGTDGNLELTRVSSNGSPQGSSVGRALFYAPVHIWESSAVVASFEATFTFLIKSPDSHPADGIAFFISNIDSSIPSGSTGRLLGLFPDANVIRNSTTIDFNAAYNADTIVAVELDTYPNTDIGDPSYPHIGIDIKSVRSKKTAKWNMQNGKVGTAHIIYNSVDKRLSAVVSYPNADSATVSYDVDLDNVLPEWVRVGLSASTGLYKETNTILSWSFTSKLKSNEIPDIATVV
Sequence of Follistatin (Homo sapiens) (P19883 whole entry, looked up): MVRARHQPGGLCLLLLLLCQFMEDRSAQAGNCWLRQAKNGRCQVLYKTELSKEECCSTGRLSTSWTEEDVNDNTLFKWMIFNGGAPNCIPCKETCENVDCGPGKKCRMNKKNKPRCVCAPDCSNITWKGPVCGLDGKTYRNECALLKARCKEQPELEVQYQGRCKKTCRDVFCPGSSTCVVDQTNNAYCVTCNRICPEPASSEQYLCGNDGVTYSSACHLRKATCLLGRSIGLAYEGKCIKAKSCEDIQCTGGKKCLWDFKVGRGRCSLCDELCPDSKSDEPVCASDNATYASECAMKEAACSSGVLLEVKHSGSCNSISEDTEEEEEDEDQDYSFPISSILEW
Sequence of Albumin (Bos taurus) (P02769 whole entry, looked up): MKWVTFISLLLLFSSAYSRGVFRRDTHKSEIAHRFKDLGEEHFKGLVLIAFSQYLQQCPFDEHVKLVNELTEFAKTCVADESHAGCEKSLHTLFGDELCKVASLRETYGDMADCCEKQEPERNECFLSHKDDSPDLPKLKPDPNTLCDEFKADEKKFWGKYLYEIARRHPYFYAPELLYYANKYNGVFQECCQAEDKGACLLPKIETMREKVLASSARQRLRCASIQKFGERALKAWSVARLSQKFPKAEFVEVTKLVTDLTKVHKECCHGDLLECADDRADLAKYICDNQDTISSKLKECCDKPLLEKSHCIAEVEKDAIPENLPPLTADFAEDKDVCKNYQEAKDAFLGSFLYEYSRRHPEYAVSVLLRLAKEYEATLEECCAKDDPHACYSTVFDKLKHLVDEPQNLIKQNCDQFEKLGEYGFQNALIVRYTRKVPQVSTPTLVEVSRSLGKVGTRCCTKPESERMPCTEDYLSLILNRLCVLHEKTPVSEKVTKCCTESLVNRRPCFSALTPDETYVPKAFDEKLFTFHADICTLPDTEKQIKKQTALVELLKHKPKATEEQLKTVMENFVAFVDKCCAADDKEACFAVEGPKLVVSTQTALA

## CCCCN1CC=CC23O[C@@H]4/C=C\CCC(C)OC(=O)C4[C@H]2C(=O)N(CCCCCO)[C@@H]3C1=O (stereo not given in full)
Albumin (Bos taurus)
  composite z-score: -1.05
[1]
  composite Z-score: 0.114 (inactive)
[2]
  composite z-score: -0.422
[3]
  composite z-score: -0.126
[4]
  composite z-score: 0.867
[5]
  composite z-score: -0.427
[6]
  composite z-score: 1.34
Sam68 (KHDRBS1)
  composite z-score: -0.287
[7]
  composite z-score: -1.4
[8]
  composite z-score: -1.09
[9]
  composite z-score: -0.383
[10]
  composite z-score: -0.69
[11]
  composite z-score: -0.883
[12]
  composite z-score: -0.773
[13]
  composite z-score: -1.13
[14]
  composite z-score: -0.781
[15]
  z-score: -0.175
Lefty1
  composite z-score: -0.234
[16]
  composite z-score: -0.245
[17]
  z-score: 0.762 (inactive)

## CC(C)C(=C=CC[C@@H](O)c1ccccc1OCCO)CCO
Albumin (Bos taurus)
  composite z-score: 0.0824
[1]
  composite Z-score: -0.519 (inactive)
[2]
  composite z-score: -0.0311
[3]
  composite z-score: -0.115
[4]
  composite z-score: 0.374
[5]
  composite z-score: -0.501
[6]
  composite z-score: -0.412
Sam68 (KHDRBS1)
  composite z-score: 0.615
[7]
  composite z-score: 0.0551
[8]
  composite z-score: 0.542
[9]
  composite z-score: 2.31
[10]
  composite z-score: 0.43
[11]
  composite z-score: 0.306
[12]
  composite z-score: 0.442
[13]
  composite z-score: 0.71
[14]
  composite z-score: 0.853
[15]
  z-score: 0.991
Lefty1
  composite z-score: 0.352
[16]
  composite z-score: 0.201
[17]
  z-score: -1.91 (inactive)

## O=C1NC(=O)C2C1C=CC(C(O)Cc1ccccc1)N2Nc1ccc(Cl)cc1Cl (stereo not given)
Albumin (Bos taurus)
  composite z-score: 0.809
[1]
  composite Z-score: -0.082 (inactive)
[2]
  composite z-score: 0.198
[3]
  composite z-score: -0.11
[4]
  composite z-score: 0.803
[5]
  composite z-score: 2.07
[6]
  composite z-score: -0.226
Sam68 (KHDRBS1)
  composite z-score: -1.18
[7]
  composite z-score: -1.15
[8]
  composite z-score: -0.652
[9]
  composite z-score: 0.432
[10]
  composite z-score: -0.364
[11]
  composite z-score: 0.247
[12]
  composite z-score: 0.773
[13]
  composite z-score: 0.178
[14]
  composite z-score: -0.644
[15]
  z-score: 2.92
Lefty1
  composite z-score: -0.695
[16]
  composite z-score: 0.834
[17]
  z-score: 0.981 (inactive)

## O=C1O[C@H](c2ccccc2)[C@H](c2ccccc2)N2[C@H]1[C@@H](C(=O)O)[C@]1(C(=O)Nc3ccc(C#CC4=CCCCC4)cc31)[C@H]2c1ccccc1OCCO
Albumin (Bos taurus)
  composite z-score: 0.871
[1]
  composite Z-score: 0.685 (inactive)
[2]
  composite z-score: 0.806
[3]
  composite z-score: 0.0062
[4]
  composite z-score: 0.602
[5]
  composite z-score: 2.06
[6]
  composite z-score: 0.834
Sam68 (KHDRBS1)
  composite z-score: 1.31
[7]
  composite z-score: 0.401
[8]
  composite z-score: 1.19
[9]
  composite z-score: 1.76
[10]
  composite z-score: 1.23
[11]
  composite z-score: 0.827
[12]
  composite z-score: 0.922
[13]
  composite z-score: 1.26
[14]
  composite z-score: 1.08
[15]
  z-score: -2.56
Lefty1
  composite z-score: 1.63
[16]
  composite z-score: 1.18
[17]
  z-score: -6.51 (inactive)

## CC(C)(C)OC(=O)CC[C@@]1(C(=O)NCC(O)CO)N=C(c2ccc(OCCCO)cc2)O[C@@H]1c1ccccc1N=[N+]=[N-] (stereo not given in full)
Albumin (Bos taurus)
  composite z-score: 0.866
[1]
  composite Z-score: 0.559 (inactive)
[2]
  composite z-score: 0.183
[3]
  composite z-score: 0.0083
[4]
  composite z-score: 0.741
[5]
  composite z-score: 3.53
[6]
  composite z-score: 0.537
Sam68 (KHDRBS1)
  composite z-score: 1.16
[7]
  composite z-score: -0.121
[8]
  composite z-score: 1.2
[9]
  composite z-score: 2.37
[10]
  composite z-score: 0.818
[11]
  composite z-score: 0.94
[12]
  composite z-score: 0.985
[13]
  composite z-score: 1.43
[14]
  composite z-score: 0.692
[15]
  z-score: 1.18
Lefty1
  composite z-score: -0.0052
[16]
  composite z-score: 0.96
[17]
  z-score: -10.6 (active)

## CC(C)[C@@H](CO)NC(=O)[C@H]1[C@@H](c2ccccc2)N(c2ccccc2)O[C@@H]1C
Albumin (Bos taurus)
  composite z-score: 0.595
[1]
  composite Z-score: 0.365 (inactive)
[2]
  composite z-score: -0.0573
[3]
  composite z-score: -0.162
[4]
  composite z-score: 0.459
[5]
  composite z-score: 0.46
[6]
  composite z-score: 0.145
Sam68 (KHDRBS1)
  composite z-score: -0.238
[7]
  composite z-score: 0.207
[8]
  composite z-score: -0.271
[9]
  composite z-score: 0.398
[10]
  composite z-score: -0.253
[11]
  composite z-score: -0.168
[12]
  composite z-score: 0.0711
[13]
  composite z-score: 0.104
[14]
  composite z-score: 0.0808
[15]
  z-score: 0.204
Lefty1
  composite z-score: 0.216
[16]
  composite z-score: 0.149
[17]
  z-score: -0.21 (inactive)
